Measured values taken from PubChem BioAssay (NCATS).
Records with an inconclusive call do not appear. Values without a mark were called inactive. Calls follow the shape of the dose curve; as a rule, active = well fitted cell-killing curve with a large enough effect; inconclusive = small, poorly fitted or top-dose-only effect; inactive = flat fitted curve, though single readings scatter.

Experiment: Cell Viability - LYMP2-006 (AID 978);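 also: cells exposed to compound for 24 hours; % is scaled to controls: 0 for no effect and ±100 for the full control effect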
Details: LYMP2-006 lymphoblastoid cell viability, qHTS; series mostly up to 92.2 µM; activity change, negative = cytotoxicity: at the top concentration
Method in brief: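 Cells are seeded at 2500 per well and rested 5 hr at 37 C. Compounds are added across a concentration series for 24 hr at 37 C, after which ATP is quantified by luciferase luminescence.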
Also: nearly all actives have a fitted effect of over 60% in size.

| SMILES | activity change, negative = cytotoxicity [%] |
| --- | --- |
| CC=O | 9.3 |
| Cc1ccc(CO)cc1 | 16.7 |
| Cc1cc([N+](=O)[O-])ccc1N | -2.27 |
| Clc1cc(Cl)cc(Cl)c1 | -3.51 |
| Nc1nc2ccccc2[nH]1 | 1.37 |
| NC(=O)c1ccccc1[N+](=O)[O-] | -0.924 |
| COc1ccc(N)c(C)c1 | 7.17 |
| Oc1cccc(Nc2ccccc2)c1 | -8.58 |
| O=C(O)c1cccc(Cl)c1Cl | -0.931 |
| O=C(O)CNC(=O)c1ccc(CO)o1 | -0.44 |
| Nc1cccc2c(=O)[nH][nH]c(=O)c12 | -1.17 |
| CCOc1cccc(N)c1 | -4.79 |
| CCC(C)(C)C(=O)O | 3.54 |
| ICCc1ccccc1 | 2.46 |
| COc1ccc(OC)cc1 | 16.5 |
| FC(F)(F)c1cccc(Cl)c1 | -5.88 |
| CCOc1ccccc1N | 5.11 |
| C=CC(=O)NC(C)C | -2.84 |
| Cc1ccc2cccnc2c1 | -7.27 |
| CCCCCCO | 4.3 |

| SMILES | activity change, negative = cytotoxicity [%] |
| --- | --- |
| CC(=O)Nc1ccccc1C | -5.64 |
| CC(C)(c1cc(Br)c(OCC(Br)CBr)c(Br)c1)c1cc(Br)c(OCC(Br)CBr)c(Br)c1 (stereo not drawn) | -9.68 |
| COc1ccc(N=[N+]([O-])c2ccc(OC)cc2)cc1 | -18 |
| CNc1ccccc1 | -2.28 |
| Oc1c(Cl)ccc(Cl)c1Cl | 11.8 |
| CN(C)CCCNCCCN | -11.6 |
| ClC/C=C/CCl | -9.39 |
| O=C(Cl)c1cccc([N+](=O)[O-])c1 | 1.89 |
| CC(=C/C=C/C(C)=C/C=C/C=C(C)/C=C/C=C(C)/C=C/C(=O)O)/C=C/C(=O)O | -5.52 |
| Cc1cccc(C(=O)O)c1 | -3.08 |
| Cc1ccc2ncccc2c1 | 9.34 |
| Nc1cccc(C(F)(F)F)c1 | 9.01 |
| O=Cc1ccc(C(=O)O)cc1 | -16.4 |
| NC(=O)/N=N/C(N)=O | 6.31 |
| CC(=O)c1cccc([N+](=O)[O-])c1 | -6.54 |
| CNC(=O)c1ccccc1 | -8 |
| O=[N+]([O-])c1cccc(C(F)(F)F)c1 | 1.34 |
| CCC(C)(C)OC | -11.3 |
| NC(N)=S | -0.706 |

Experiment: Cell Viability - LYMP2-007 (AID 979);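 also: cells exposed to compound for 24 h before reading; 0% = DMSO only and the negative end = 92 µM tetraoctylammonium bromide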
Details: LYMP2-007 lymphoblastoid cell viability; series mostly up to 92.2 µM; activity change, negative = cytotoxicity: at the top concentration
Method in brief: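 Human lymphoblastoid LYMP2-007 cells (2500/well) preincubated 5 h at 37 C, then treated 24 h at 37 C in complete medium. Viability by CellTiter-Glo ATP luminescence after 30 min at room temperature; AC50 from Hill fits.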

| SMILES | activity change, negative = cytotoxicity [%] |
| --- | --- |
| Clc1cc(Cl)cc(Cl)c1 | 12.5 |
| Nc1nc2ccccc2[nH]1 | -10.6 |
| COc1ccc(N)c(C)c1 | -2.67 |
| Oc1cccc(Nc2ccccc2)c1 | -0.865 |
| O=C(O)CNC(=O)c1ccc(CO)o1 | -5.31 |
| CCOc1cccc(N)c1 | -10.1 |
| CCC(C)(C)C(=O)O | 3.32 |
| ICCc1ccccc1 | -11.7 |
| COc1ccc(OC)cc1 | -5.32 |
| FC(F)(F)c1cccc(Cl)c1 | -0.588 |
| CCNS(=O)(=O)c1ccc(C)cc1 | 3.08 |
| CCOc1ccccc1N | -4.74 |
| C=CC(=O)NC(C)C | -11.2 |
| Cc1ccc2cccnc2c1 | 0.14 |
| CC(=O)Nc1ccccc1C | -13.7 |
| COc1ccc(N=[N+]([O-])c2ccc(OC)cc2)cc1 | -25.9 |
| Oc1c(Cl)ccc(Cl)c1Cl | -0.413 |
| CN(C)CCCNCCCN | -20.8 |
| ClC/C=C/CCl | -25.9 |
| O=C(Cl)c1cccc([N+](=O)[O-])c1 | -1.46 |
| CC(=C/C=C/C(C)=C/C=C/C=C(C)/C=C/C=C(C)/C=C/C(=O)O)/C=C/C(=O)O | 0.381 |
| Cc1cccc(C(=O)O)c1 | 5.29 |
| Cc1ccc2ncccc2c1 | 0.748 |
| Nc1cccc(C(F)(F)F)c1 | -10.9 |
| NC(=O)/N=N/C(N)=O | -14.8 |
| CC(=O)c1cccc([N+](=O)[O-])c1 | -5.39 |
| O=[N+]([O-])c1cccc(C(F)(F)F)c1 | 3.62 |
| CCC(C)(C)OC | -8.8 |
| NC(N)=S | 8.82 |
